Source: the supplement of paper PMC10338343
± gives the standard deviation. Over roughly 6,200 sequences, “pre-steady-state target cleavage rate” has its median near 0.29; the highest 2% begin near 2. The full list was thinned out, with the highest values kept by preference.

tested on: MIWI (PIWIL1) piRISC loaded with piRNA #1 (30 nt); assay: pre-steady-state target cleavage rate (min^-1); MIWI and MILI are mouse PIWI proteins and EfPiwi is from a freshwater sponge; tags in brackets are library labels; higher = faster piRNA-guided slicing of the target; conditions: guide: piRNA #1 5'p-UGAGGUAGUAGGUUGUAUAGUAUCCAGAGG; auxiliary factor: 500 nM mouse GTSF1
Method in brief: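 In Cleave-'n-Seq, a transcribed, DNA-blocked target RNA library (0.1 nM) was combined with 1 nM active affinity-purified piRISC bearing one synthetic guide, with or without 500 nM GTSF1 partner protein. Reactions ran in HEPES–potassium acetate buffer at 33 °C for 0–8 or 0–960 min. Uncleaved targets were sequenced and normalised to depth and to weakly complementary targets, three trials were pooled, and k3 was capped at 0.0001 min^-1. The pre-steady-state cleavage rate was obtained by fitting a burst-and-steady-state model.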

Sequence	pre-steady-state target cleavage rate
GGUCUGCAUUCUAUACAACCUACUACCUCA	1.51 ± 0.11
GCUCUGGAUACGAUACAACCUACUACCUCA	1.7 ± 0.086
CCUCUGGAAUACUAUACAACCUACUACCUCA	2.19 ± 0.13
GGAGACCUAUCUAUACAACCUACUUCCUGA	0.0338 ± 0.01
CCUCCGGAUACUAUACAACCUACUACCUCA	2.08 ± 0.14
GGAGUCGGAUACUAUACAACCUACUACCUCA	1.45 ± 0.091
GGAGACGAUACUUUACAACCUACUAGCUCA	0.142 ± 0.027
CCUCUGGUUACUAUACAACCUACUACCACA	1.79 ± 0.14
GGAGACCAUACUAUACAUCCUAGUACCUCA	0.343 ± 0.029
CCUCUCGAUACUAUACAACCUACUACCUGA	0.985 ± 0.087
GCUCUGGUUACAAUACAACCUACUACCUCA	1.98 ± 0.12
CCUCUGGAUACUAUACAGACCUACUACCUCA	0.0114 ± 0.0052
GCUCUCGAUACUAUACAACCUACUACGUCA	1.24 ± 0.079
GCUCUGGAAACUAUUCAACCUACUACCUCA	1.68 ± 0.12
GGAGACCAAACUAUACAUCCUACUACCUCA	0.513 ± 0.06
GGAGAGGAUACUUUAGAACCUACUACCUCA	0.919 ± 0.051
GGAGAGGAUACUAUACAACCUACUGACCUCA	0.576 ± 0.034
GGAGUGGAUACUACACAACCUACUACCUCA	1.71 ± 0.097
GGUCACCAUACUAUACAACCUACUACCUCA	1.77 ± 0.11
CCUCUGCAUACUAUACAACCUACAACCUCA	1.7 ± 0.12
CCUCUGGAUACUAUAGAACCUACUACCACA	0.372 ± 0.042
GGUCAGGAUACAAUACAACCUACUACCUCA	1.69 ± 0.1
GGAGAGAGAUACUAUACAACCUACUACCUCA	2.02 ± 0.12
GGUCUGCAUACUAUACAACCUACUACCACA	0.7 ± 0.07
GGAGAGGAUACAAUACAACCUACUACCUCA	1.18 ± 0.063

Sequence	pre-steady-state target cleavage rate
GCUCUGGAUACUAUACAACCUACUACCUCA [g2:g29:cont:t1A]	1.89 ± 0.1
CUCUCUGGAUACUAUACAACCUACUACCUCA	2.1 ± 0.13
CCUCUGGAUACUAUUCAACCUACUAGCUCA	1.37 ± 0.12
GGAGACGAUACUAUACAACCUACUACCUUA	1.35 ± 0.09
GGAGACCUAACAAUACAACCUACUACCUGA	0.00542 ± 0.0049
GGUCUCCAUACUAUACAACCUACUACCUCA	1.79 ± 0.1
GCUCUGAGAUACUAUACAACCUACUACCUCA	2.07 ± 0.12
GGUCUGGAUAGUAUACAACCUACUACCUGA	0.248 ± 0.041
CCUCUGCAUACAAUACAACCUACUACCUCA	2.02 ± 0.12
CCUCUGGAUAGAAUACAACCUACUACCUCA	1.24 ± 0.066
GCUCUGGAUACUAUACAACCUACUACCUACA	1.87 ± 0.13
GCUCUGGAUACUAUACAACCUACAUACCUCA	1.87 ± 0.16
CCUCUGGAUACUUUACAACCUACUACCUGA	0.715 ± 0.1
CCUCUGGUUACUAAACAACCUACUACCUCA	2.34 ± 0.16
GGAGAAGAUACUAUACAACCUACUACCUCA	2.04 ± 0.11
GCACUGGAUACUAUACAACCUACUACCUCA	1.81 ± 0.093
CCUCUGGAUACUAUACAACCUACUACCUCA [g2:g30:cont:t1A]	1.96 ± 0.12
CCUCUGGAUACUAUACAACCUACUACCUA	1.52 ± 0.096
GGAGUGGUUACUAUACAACCUAGUACCUCA	0.371 ± 0.05
CCUCAGGUUACUAUACAACCUACUACCUCA	2.5 ± 0.16
GCCUCUGGAUACUAUACAACCUACUACCUCA	1.89 ± 0.12
GGAGUGGAUUCAAUACAACCUACUACCUCA	1.02 ± 0.071
GGAGACGAUACUAUACAACCUACUACCUCC [g2:g24:cont:t1C]	1.5 ± 0.075
GGAGAGGGUACUAUACAACCUACUACCUCA	1.17 ± 0.051
GGAGACCAUUCUAUACAACCUACAACCUCA	0.667 ± 0.075

Sequence	pre-steady-state target cleavage rate
CCUCUGGAUACUAUUCAACCUACUACCACA	2.19 ± 0.18
CCUCUGGAUACUAUACAACCUACUACCUCC [g2:g30:cont:t1C]	2.18 ± 0.14
GGAGACGAUACUAUACAGCCUACUACCUCA	0.668 ± 0.028
GGAGUGCAUACUAUACAACCUACUACGUCA	0.629 ± 0.053
GGAGACCAUACUAUACAACCUACUACCUUCA	1.59 ± 0.1
GGAGUCGAUACUAUACAACCUACUACCUCA	1.47 ± 0.091
CCCUCUGGAUACUAUACAACCUACUACCUCA	2.25 ± 0.12
CCUCUGGAUACUAUACUACCUACAACCUCA	1.08 ± 0.098
GGAGACGAUACAAUACAACCUACUUCCUCA	0.408 ± 0.056
CCUCAGGAUACUAUACAACCUACUACCACA	2.43 ± 0.17
GCUGUGGUUACUAUACAACCUACUACCUCA	2 ± 0.13
GCUCUGGAUACUAUACAAGCUACUAGCUCA	0.745 ± 0.073
GGUCUGGAUACUAUACAACCUACUACCUCC [g2:g28:cont:t1C]	1.54 ± 0.11
GCUCUGGAUACCAUACAACCUACUACCUCA	0.756 ± 0.059
GGAGACCAUACUUACAACCUACUACCUCA	0.269 ± 0.028
GGAGUGGAUACUUUACAACCUACUACCUCA	1.53 ± 0.086
GCACUGGUUACUAUACAACCUACUACCUCA	1.84 ± 0.11
GGAGACGAUACUAUUCAUCCUACUACCUCA	1.09 ± 0.061
GCUCUGGAUACUAUACAACCUACUAACCUCA	1.71 ± 0.11
GCUCUGCAUACUAUACAACCUACAACCUCA	1.37 ± 0.12
GGAGACCAUACUAUUCUACCUACUACCUCA	0.224 ± 0.035
CCUCUUGAUACUAUACAACCUACUACCUCA	2.33 ± 0.14
GGAGAGGAUUCUAUACAACCUACUACCACA	0.665 ± 0.047
